Assay results published in the supplement of paper PMC10849652.
Of roughly 7,900 targets only a part is listed; those with a hit were picked by preference. About 0.6% of all pairs of compound and target were hits. Unmarked numbers belong to inactive results.

Compound: CNCc1ccc(-c2[nH]c3cc(F)cc4c3c2CCNC4=O)cc1 [rucaparib]
Test: log2 fold change, soluble protein after heating vs DMSO (PISA); higher = thermal stabilisation; K562 cells, 10 uM, 30 min; active = over 0.2 and 3.5 SD of the protein, either way, in both replicates (recomputed)
How it was run: (§1)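 K562 cells (2×10^6 cells/mL) were treated with 10 μM compound for 30 min, and aliquots were heated for 3 min over 48°C-58°C. Pooled aliquots were extracted in PBS with 0.5% NP-40 at 4°C, and the supernatant after 21,000xg for 90 min was measured by TMTpro 16plex LC-MS/MS with channel sums equalised. Reported thermal stability, relative to control samples and from duplicates, is a log2 fold change.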

Sequence of UniProt P68402 (P68402 whole entry, looked up): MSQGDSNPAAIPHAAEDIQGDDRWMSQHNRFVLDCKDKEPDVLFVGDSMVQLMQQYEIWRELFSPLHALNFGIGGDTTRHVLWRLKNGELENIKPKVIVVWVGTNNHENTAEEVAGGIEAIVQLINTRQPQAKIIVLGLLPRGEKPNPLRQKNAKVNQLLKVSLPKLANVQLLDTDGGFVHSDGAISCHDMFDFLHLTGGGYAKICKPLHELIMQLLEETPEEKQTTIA
Sequence of UniProt Q12968 (Q12968 whole entry, looked up): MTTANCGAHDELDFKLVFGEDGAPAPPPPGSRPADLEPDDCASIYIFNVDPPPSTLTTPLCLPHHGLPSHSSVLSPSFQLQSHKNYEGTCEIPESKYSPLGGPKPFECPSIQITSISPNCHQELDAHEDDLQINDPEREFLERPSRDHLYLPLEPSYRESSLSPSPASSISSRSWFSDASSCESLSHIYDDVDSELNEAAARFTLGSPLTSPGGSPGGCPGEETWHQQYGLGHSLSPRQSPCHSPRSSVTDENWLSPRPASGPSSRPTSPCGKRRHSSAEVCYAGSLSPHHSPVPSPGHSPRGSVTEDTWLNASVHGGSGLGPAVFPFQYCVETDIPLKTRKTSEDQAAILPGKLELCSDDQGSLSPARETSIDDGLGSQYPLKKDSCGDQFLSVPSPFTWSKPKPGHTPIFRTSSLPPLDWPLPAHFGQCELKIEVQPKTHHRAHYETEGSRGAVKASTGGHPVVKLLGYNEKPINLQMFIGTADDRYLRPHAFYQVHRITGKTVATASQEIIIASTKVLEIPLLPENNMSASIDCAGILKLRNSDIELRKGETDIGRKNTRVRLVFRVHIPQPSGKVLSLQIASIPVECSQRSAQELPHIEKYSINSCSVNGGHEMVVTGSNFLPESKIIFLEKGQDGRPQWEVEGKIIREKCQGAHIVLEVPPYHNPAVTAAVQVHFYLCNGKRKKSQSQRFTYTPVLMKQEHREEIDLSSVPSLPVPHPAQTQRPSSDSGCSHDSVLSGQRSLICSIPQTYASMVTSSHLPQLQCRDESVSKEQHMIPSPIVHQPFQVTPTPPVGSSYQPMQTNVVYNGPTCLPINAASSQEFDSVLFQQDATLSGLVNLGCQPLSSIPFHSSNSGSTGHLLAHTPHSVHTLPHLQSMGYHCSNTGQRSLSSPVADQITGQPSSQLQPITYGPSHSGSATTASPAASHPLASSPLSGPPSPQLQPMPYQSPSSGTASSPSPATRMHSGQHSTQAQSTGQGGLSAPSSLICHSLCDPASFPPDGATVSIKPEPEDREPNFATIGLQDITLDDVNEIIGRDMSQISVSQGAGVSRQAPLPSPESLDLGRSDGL
Sequence of UniProt Q14978 (Q14978 whole entry, looked up): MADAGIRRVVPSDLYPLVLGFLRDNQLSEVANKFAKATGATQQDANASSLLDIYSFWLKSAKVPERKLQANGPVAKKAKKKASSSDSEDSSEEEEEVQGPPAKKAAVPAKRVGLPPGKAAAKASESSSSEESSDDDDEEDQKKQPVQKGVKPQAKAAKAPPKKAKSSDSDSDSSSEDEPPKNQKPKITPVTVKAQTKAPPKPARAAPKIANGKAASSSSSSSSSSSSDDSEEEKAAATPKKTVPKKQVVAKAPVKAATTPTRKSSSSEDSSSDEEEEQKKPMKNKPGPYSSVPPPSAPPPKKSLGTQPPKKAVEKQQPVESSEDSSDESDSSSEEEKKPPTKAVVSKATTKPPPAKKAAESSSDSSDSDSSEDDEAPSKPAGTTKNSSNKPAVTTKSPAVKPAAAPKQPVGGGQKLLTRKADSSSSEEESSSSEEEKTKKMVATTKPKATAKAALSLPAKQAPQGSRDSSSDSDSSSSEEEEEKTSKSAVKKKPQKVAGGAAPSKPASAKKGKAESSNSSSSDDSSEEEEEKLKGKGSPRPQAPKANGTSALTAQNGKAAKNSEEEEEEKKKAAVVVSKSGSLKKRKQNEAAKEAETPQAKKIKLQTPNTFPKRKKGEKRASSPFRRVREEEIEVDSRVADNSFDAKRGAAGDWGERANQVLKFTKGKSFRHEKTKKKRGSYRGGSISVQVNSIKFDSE
Sequence of UniProt Q7L1V2 (Q7L1V2 whole entry, looked up): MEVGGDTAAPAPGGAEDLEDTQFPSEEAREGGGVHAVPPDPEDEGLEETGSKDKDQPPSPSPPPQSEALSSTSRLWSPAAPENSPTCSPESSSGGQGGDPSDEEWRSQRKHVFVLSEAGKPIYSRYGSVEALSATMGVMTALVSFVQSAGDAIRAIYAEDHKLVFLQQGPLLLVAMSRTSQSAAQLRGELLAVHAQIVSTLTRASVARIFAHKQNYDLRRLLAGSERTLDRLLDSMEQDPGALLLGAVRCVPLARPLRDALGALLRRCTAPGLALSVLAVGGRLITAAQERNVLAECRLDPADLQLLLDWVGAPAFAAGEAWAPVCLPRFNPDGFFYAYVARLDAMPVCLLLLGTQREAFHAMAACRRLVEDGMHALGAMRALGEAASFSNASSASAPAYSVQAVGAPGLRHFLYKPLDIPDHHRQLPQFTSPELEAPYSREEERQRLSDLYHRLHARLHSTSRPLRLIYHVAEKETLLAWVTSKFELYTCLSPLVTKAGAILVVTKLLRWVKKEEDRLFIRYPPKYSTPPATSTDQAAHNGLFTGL
Sequence of UniProt Q330K2 (Q330K2 whole entry, looked up): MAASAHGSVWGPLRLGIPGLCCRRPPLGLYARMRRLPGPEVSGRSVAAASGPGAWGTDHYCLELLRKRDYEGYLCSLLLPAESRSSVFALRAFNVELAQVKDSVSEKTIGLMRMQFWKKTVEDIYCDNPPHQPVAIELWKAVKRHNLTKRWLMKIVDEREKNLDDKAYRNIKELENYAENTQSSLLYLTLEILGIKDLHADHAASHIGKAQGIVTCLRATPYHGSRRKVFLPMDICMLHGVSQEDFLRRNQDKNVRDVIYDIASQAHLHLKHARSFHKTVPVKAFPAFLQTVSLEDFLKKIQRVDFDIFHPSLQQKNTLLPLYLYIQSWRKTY
Sequence of UniProt Q9NZT2 (Q9NZT2 whole entry, looked up): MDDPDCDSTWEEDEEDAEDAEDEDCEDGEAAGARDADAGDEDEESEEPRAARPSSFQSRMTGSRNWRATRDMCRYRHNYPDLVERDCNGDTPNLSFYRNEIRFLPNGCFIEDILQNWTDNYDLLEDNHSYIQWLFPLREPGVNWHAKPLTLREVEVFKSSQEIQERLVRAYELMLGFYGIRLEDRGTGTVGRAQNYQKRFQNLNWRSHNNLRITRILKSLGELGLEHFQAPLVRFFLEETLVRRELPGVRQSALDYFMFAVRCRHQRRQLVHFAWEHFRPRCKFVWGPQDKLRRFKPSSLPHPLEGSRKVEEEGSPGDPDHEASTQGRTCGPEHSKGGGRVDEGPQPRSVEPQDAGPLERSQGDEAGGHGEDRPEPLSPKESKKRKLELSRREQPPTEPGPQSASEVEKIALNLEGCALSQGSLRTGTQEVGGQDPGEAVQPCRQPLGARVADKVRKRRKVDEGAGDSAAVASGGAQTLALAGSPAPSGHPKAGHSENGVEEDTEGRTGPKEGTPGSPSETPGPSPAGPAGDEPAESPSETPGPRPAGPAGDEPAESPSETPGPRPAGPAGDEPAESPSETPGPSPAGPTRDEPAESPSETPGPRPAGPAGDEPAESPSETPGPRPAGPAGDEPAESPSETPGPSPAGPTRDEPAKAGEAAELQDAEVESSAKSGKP
Sequence of UniProt P46087 (P46087 whole entry, looked up): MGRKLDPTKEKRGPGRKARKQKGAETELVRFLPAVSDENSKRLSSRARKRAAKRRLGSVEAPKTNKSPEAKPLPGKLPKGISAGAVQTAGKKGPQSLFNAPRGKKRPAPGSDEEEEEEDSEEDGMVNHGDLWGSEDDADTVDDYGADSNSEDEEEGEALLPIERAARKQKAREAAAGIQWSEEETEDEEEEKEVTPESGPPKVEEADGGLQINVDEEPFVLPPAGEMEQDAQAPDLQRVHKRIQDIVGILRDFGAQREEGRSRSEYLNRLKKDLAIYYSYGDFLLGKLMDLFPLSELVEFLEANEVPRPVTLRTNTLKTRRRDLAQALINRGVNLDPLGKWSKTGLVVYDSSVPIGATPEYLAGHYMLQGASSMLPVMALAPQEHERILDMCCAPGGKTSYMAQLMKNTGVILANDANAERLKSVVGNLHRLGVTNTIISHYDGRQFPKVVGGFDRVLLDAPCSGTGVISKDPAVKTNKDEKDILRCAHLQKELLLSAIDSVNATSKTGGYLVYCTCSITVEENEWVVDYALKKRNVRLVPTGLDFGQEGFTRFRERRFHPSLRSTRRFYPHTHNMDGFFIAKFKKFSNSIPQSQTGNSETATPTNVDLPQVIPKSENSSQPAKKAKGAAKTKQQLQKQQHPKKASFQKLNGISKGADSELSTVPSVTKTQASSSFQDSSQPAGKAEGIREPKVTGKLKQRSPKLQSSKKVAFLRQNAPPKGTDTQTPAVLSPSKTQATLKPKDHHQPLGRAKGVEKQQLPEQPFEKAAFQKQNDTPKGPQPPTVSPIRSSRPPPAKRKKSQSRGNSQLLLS
Sequence of UniProt O14524 (O14524 whole entry, looked up): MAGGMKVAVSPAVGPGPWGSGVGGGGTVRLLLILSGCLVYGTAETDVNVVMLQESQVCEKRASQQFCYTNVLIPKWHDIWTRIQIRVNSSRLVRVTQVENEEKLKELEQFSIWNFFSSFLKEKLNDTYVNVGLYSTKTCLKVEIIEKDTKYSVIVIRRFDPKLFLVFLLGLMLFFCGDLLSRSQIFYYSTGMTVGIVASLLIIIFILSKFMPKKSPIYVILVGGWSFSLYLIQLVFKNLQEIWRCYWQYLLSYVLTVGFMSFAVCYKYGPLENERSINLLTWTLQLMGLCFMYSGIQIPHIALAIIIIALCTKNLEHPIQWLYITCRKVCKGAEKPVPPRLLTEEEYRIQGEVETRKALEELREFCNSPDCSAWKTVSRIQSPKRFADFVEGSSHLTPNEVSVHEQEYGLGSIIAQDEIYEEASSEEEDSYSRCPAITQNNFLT
Sequence of UniProt Q8WVJ2 (Q8WVJ2 whole entry, looked up): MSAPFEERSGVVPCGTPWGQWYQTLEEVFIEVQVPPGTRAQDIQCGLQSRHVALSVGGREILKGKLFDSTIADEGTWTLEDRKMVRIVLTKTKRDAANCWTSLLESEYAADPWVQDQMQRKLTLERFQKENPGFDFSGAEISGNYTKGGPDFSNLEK

Target	log2 fold change
MON1B (UniProt Q7L1V2)	-0.015
NEMP1 (UniProt O14524)	0.026
NDUFAF6 (UniProt Q330K2)	-0.108
NFATC3 (UniProt Q12968)	0.281
MRPS15 (UniProt P82914)	0.084
NUP160 (UniProt Q12769)	0.019
NEU1 (UniProt Q99519)	-0.012
OGFR (UniProt Q9NZT2)	0.132
NBN (UniProt O60934)	0.006
MYH10 isoform 3 (UniProt P35580)	-0.056
MRPS24 (UniProt Q96EL2)	0.153
NOP2 isoform 4 (UniProt P46087)	0.673
NEDD4 isoform 4 (UniProt P46934)	-0.099
NOLC1 isoform 2 (UniProt Q14978)	-0.025
PAFAH1B2 (UniProt P68402)	0.037

Compound: CNc1nc(-c2ccc3c(N)n[nH]c3c2)cc(N2C[C@@H](C(=O)NC3CCCCC3)CC[C@H]2C)n1
Test: as above
How it was run: as §1

Target	log2 fold change
NUDCD2 (UniProt Q8WVJ2)	0
NA, A0A096LPI6	-0.055
NAP1L1 (UniProt P55209)	-0.084
NCL (UniProt P19338)	0.137
NUP107 (UniProt P57740)	0.02
MRPL46 (UniProt Q9H2W6)	0.115
MRPS22 (UniProt P82650)	0.169
MSTO1 (UniProt Q9BUK6)	0.235 (active)
NOL11 (UniProt Q9H8H0)	0.002
NFYC (UniProt Q13952)	-0.019
MTMR14 (UniProt Q8NCE2)	-0.064
NISCH (UniProt Q9Y2I1)	-0.072
NAPG (UniProt Q99747)	0.053
NDUFA4 (UniProt O00483)	-0.129
NUMB (UniProt P49757)	0.065
MRPS18B (UniProt Q9Y676)	0.225
NUP85 (UniProt Q9BW27)	-0.034
MTHFD1 (UniProt P11586)	0.058
NOSIP (UniProt Q9Y314)	-0.106
NECTIN2 (UniProt Q92692)	0.049

Target	log2 fold change
NUP205 (UniProt Q92621)	-0.012
NFATC2IP (UniProt Q8NCF5)	0.005
NRF1 isoform 4 (UniProt Q16656)	-0.061
MRPS12 (UniProt O15235)	0.233
MON1B (UniProt Q7L1V2)	-0.036
NEMP1 (UniProt O14524)	-0.045
NDUFAF6 (UniProt Q330K2)	-0.146
NFATC3 (UniProt Q12968)	-0.539 (active)
MRPS15 (UniProt P82914)	0.115
NUP160 (UniProt Q12769)	-0.018
NEU1 (UniProt Q99519)	-0.011
OGFR (UniProt Q9NZT2)	0.009
NBN (UniProt O60934)	0.049
MYH10 isoform 3 (UniProt P35580)	-0.005
MRPS24 (UniProt Q96EL2)	0.137
NOP2 isoform 4 (UniProt P46087)	0.115
NEDD4 isoform 4 (UniProt P46934)	-0.026
NOLC1 isoform 2 (UniProt Q14978)	-0.089
PAFAH1B2 (UniProt P68402)	0.078
